Measurements: the supplement of paper PMC6555819

Experiments:
Assay in all cases: PBM binding z-score (relative to random genomic background probes); higher = stronger binding; sequences stand for … in GC…GCGATTGACAGCGTAGAATGAAGG
[1] = system: PPARg:RXRa DBDmut IVT, anti-RXR (DBD mutation: RXRa K156A/R161A, NR concentration 270 nM, RXRa partner concentration 90 nM)
Procedure, shortened: (§1)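 Custom Agilent 4×180K protein-binding microarrays carried double-stranded probes. Their 34-nt variable regions held direct-repeat seeds, single-nucleotide variants, half-site ablations and random human genomic background sequences. Arrays were incubated 1 h with ligand-free nuclear receptor dimers in PBS pH 7.4, 2% milk, 0.02% Triton X-100, 1 mM DTT, 0.2 mg/mL BSA and 0.4 mg/ml salmon testes DNA. Antibodies against each partner (one per run) detected binding, and scanned fluorescence was regression-normalized. Binding z-scores use random background probes as reference.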

[2] = system: PPARg:RXRa IVT, anti-PPARg (NR concentration 270 nM, RXRa partner concentration 90 nM)
Procedure, shortened: as §1

[3] = system: PPARg DBDmut:RXRa IVT, anti-PPARg (DBD mutation: PPARg1 K132A/R137A, NR concentration 270 nM, RXRa partner concentration 90 nM)
Procedure, shortened: as §1

[4] = system: PPARg DBDmut IVT, anti-PPARg (DBD mutation: PPARg1 K132A/R137A, NR concentration 270 nM)
Procedure, shortened: as §1

[5] = system: PPARg homodimer (NR concentration 180 nM)
Procedure, shortened: as §1

[6] = system: PXR:RXRa (NR concentration 270 nM, RXRa partner concentration 90 nM)
Procedure, shortened: as §1

[7] = system: PXR homodimer (NR concentration 270 nM)
Procedure, shortened: as §1

[8] = system: RARa:RXR (NR concentration 270 nM, RXRa partner concentration 90 nM)
Procedure, shortened: as §1

[9] = system: RARa homodimer (NR concentration 270 nM)
Procedure, shortened: as §1

[10] = system: RARb:RXRa (NR concentration 270 nM, RXRa partner concentration 90 nM)
Procedure, shortened: as §1

Row | Sequence | PBM binding z-score [1] | PBM binding z-score [2] | PBM binding z-score [3] | PBM binding z-score [4] | PBM binding z-score [5] | PBM binding z-score [6] | PBM binding z-score [7] | PBM binding z-score [8] | PBM binding z-score [9] | PBM binding z-score [10]
1 | GGAAAGAGGGCAAAGTTGATAGCATCTGTCGACG | 3.73 | 3.74 | 1.03 | -0.31 | 1.67 | 1.77 | 0.468 | 2.25 | 0.527 | 2.77
2 | GCTAGCAGGCCTTTTGGGTCACTCAATGACGGGC | 0.302 | 0.843 | -1.25 | -1.51 | -0.592 | 0.137 | -0.69 | 0.937 | -0.611 | 1.06
3 | CGAACTAGGTCAAGGTCAAAGTCGGTTTGTGCCA | 8.45 | 8.59 | 3.32 | 1.2 | 4.39 | 5.28 | 2.59 | 5.41 | 1.57 | 4.93
4 | ACAGCCAGGTGATGAAGGTAACTCAGGCTATCAT | 0.0691 | 0.392 | -0.315 | -0.803 | -0.425 | -0.407 | -0.502 | 0.0022 | -0.504 | -0.00483
5 | TCTAGCAAGCCAGAGGGTCACTCAAGAGGTACGG | 0.615 | -0.0358 | -1.2 | -1.18 | 0.24 | 0.871 | -0.204 | 1.96 | -0.908 | 1.62
6 | CCTCGGAGGACAACATGAGGTCAGAGCTGCCAGA | 0.44 | 0.437 | -0.816 | -1.02 | 1.69 | 2.8 | 0.437 | 2.67 | 0.194 | 3.04
7 | CCTGCTAGGTTAATGGTCAGCTAAAGCAGCTCGC | 2.01 | 1.36 | -0.242 | -0.61 | 0.222 | -0.336 | -0.337 | 0.0339 | -0.547 | 1.26
8 | CGAACTAGGTCAAGGACAGTGAGTCTCCGCACGC | 8.24 | 8.49 | 4.66 | 1.15 | 1.2 | 0.826 | -0.0553 | 1.87 | -0.462 | 3.83
9 | TCTGCTAGGTCAACTATGGTCAGCTAATCTGCTA | 3.77 | 4.24 | 0.825 | 0.277 | 1.55 | 2.47 | -0.42 | 2.76 | 0.288 | 4.38
10 | CCTACTGGGCCATTCAGTGGTCATTGATCATATG | 3.99 | 3.43 | -0.19 | -0.875 | -0.524 | -0.597 | -0.649 | -0.725 | -0.259 | 0.368
11 | ACAATGAGGTTATTAAGATCAGGGAATTGCGGTC | 2.08 | 2.07 | 1.27 | 1.25 | 0.869 | 1.58 | 1.15 | 1.49 | 1.12 | 1.74
12 | TCTTGTAGACCAACAGGAGGTTAAGAAAGATCGA | 1.42 | 0.757 | -0.365 | 0.137 | -0.0799 | 0.757 | 0.175 | 0.783 | -0.189 | 0.416
13 | GCTAGTTGGTCCGTAAAAGGTCACACACCGGTCG | 0.234 | 1.86 | 0.724 | 0.195 | 2.89 | 4.94 | 1.12 | 5.63 | 1.86 | 3.99
14 | AATACAGGGTCATCGTAGGCTAGAGTACGCACAG | 3.07 | 3.89 | 1.38 | 0.798 | 1.99 | 4.52 | 0.956 | 4.85 | 1.03 | 4.33
15 | TCTAGTAGATCAAGCAGGTTAAGAAAGCCTGAGT | 1.47 | 0.398 | -0.251 | -0.0304 | 0.0496 | 0.277 | -0.142 | 0.334 | -0.0896 | -0.149
16 | TCGAGTAGGTTTGGGGCATTCAGAATGGCGTCGA | 0.667 | -0.179 | -0.869 | -0.587 | -0.00492 | -0.143 | -0.414 | -0.156 | -0.479 | -0.00663
17 | TCTAGTTGGTCATAGGTCACACACTCGAAATGCG | 2.59 | 4.4 | 1.15 | 1.18 | 3.12 | 3.48 | 1.07 | 4.39 | 1.88 | 3.22
18 | CAAACTAGGTCACGAAAGGTGAAAGTCGAATGAC | 8.57 | 8.88 | 1.44 | 1.5 | 3.13 | 4.13 | 0.228 | 4.69 | 1.24 | 4.84
19 | TCCTATAGGTAAACAGGTGAAAGTCCGTAAGTTA | 3.29 | 3.06 | 0.2 | 0.663 | 0.672 | 0.638 | 0.0288 | 0.69 | 0.325 | 0.692
20 | CAAACTAGGTCAGAGAGGTCAAAGTCCGTGCGTA | 7.7 | 8.02 | 1.22 | 0.373 | 4.15 | 6.24 | 10.2 | 6.29 | 2.07 | 4.84
21 | GCTTACGGGTCAAAGGTTATAGGATGAATAGAAT | 4.59 | 5.81 | 2.01 | 1.61 | 3.34 | 6.34 | 0.559 | 8.36 | 1.33 | 4.59
22 | ACTATTAGTTGACACGAGGGCAACCGATAGGTTG | 0.272 | 1.04 | 0.784 | 0.778 | 0.695 | 1.75 | 0.634 | 1.74 | 0.708 | 1.59
23 | TCTCGGAGGACACGAAGGTCTGAGCTTTCCAGAG | 1.12 | -0.0413 | -0.829 | -1.69 | -0.904 | -0.33 | -0.787 | 0.107 | -1.21 | 1.46
